In test [1] the target is Estrogen receptor (Homo sapiens) (UniProt P03372). Nature of the test: CCTE_Deisenroth_AIME_384WELL_LUC_Active: CCTE's 384-well Estrogen Receptor Transactivation Assay with AIME metabolic competence (ERTA luciferase; metabolism positive), Deisenroth Lab (AID 2284030; active means hit-call score of the fitted dose curve at least 0.9, where 1 is the maximum). An outline of the steps:
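Test chemicals (10-point series, 0.002 - 200 uM) were preincubated 2 hours with alginate-immobilized phenobarbital/beta-naphthoflavone-induced male Sprague Dawley rat liver S9; conditioned medium then went onto VM7Luc4E2 breast cells for 24 hour. Luciferase gain-of-signal fitted relative to 17beta-estradiol.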

Test [2] in a line: CCTE_Deisenroth_AIME_384WELL_CTox_Active: Cytotoxicity Assessment (CTOX) in CCTE's 384-well Estrogen Receptor Transactivation Assay with AIME metabolic competence (metabolism positive), Deisenroth Lab (AID 2284037; active means hit-call score of the fitted dose curve at least 0.9, where 1 is the maximum;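 further: activity means signal loss indicating cell death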). Summed up: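 VM7Luc4E2 breast cells received medium pre-incubated 2 h with chemical over alginate microspheres holding induced male Sprague Dawley rat liver S9; viability read 24 h later by protease-substrate fluorescence. Loss of signal, bidirectional fit, 0.002–200 uM.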

In test [3] the target is Estrogen receptor (Homo sapiens) (UniProt P03372). Description: CCTE_Deisenroth_AIME_384WELL_LUC_Inactive: CCTE's 384-well Estrogen Receptor Transactivation Assay without AIME metabolic competence (ERTA luciferase; metabolism negative), Deisenroth Lab (AID 2284038; active means hit-call score of the fitted dose curve at least 0.9, where 1 is the maximum;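 further: hits raise estrogen receptor luciferase signal so potencies reflect agonists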). Summed up: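 Metabolism-negative mode: chemicals (10-point, 0.002–200 uM) held 2 h with alginate-water microspheres, then conditioned medium applied to VM7Luc4E2 cells for 24 h. Luciferase induction referenced to 17beta-estradiol.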

The nature of test [4]: CCTE_Deisenroth_AIME_384WELL_CTox_Inactive: Cytotoxicity Assessment (CTOX) in CCTE's 384-well Estrogen Receptor Transactivation Assay without AIME metabolic competence (metabolism negative), Deisenroth Lab (AID 2284039; active means hit-call score of the fitted dose curve at least 0.9, where 1 is the maximum;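 further: cell viability via live-cell protease substrate cleaved to fluorescent probe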). Summed up: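 Fluorescent protease-substrate viability readout after 24 h exposure of VM7Luc4E2 cells to conditioned medium. Chemicals (0.002–200 uM) first sat 2 h over alginate-water beads, no S9. Data fitted bidirectionally, loss of signal meaning viability loss.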

Test [5] deals with Estrogen receptor (Homo sapiens) (UniProt P03372). Nature of the test: CCTE_Deisenroth_AIME_384WELL_LUC_Shift: CCTE's 384-well Estrogen Receptor Transactivation Assay with AIME metabolic competence data shift (ERTA luciferase; difference in metabolism positive and negative), Deisenroth Lab (AID 2284041).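 Further: shift is response with S9 minus without S9 so positive means metabolism raised ER signal.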 An outline of the steps:
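Here, parent compounds undergo 2 h phase I metabolism by PB/BNF-induced rat S9 before 24 h transactivation in VM7Luc4E2 cells; the curve models S9-positive minus S9-negative response over a 10-point series.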

Test [6] in a line: CCTE_Shafer_MEA_acute_per_network_burst_electrodes_number_mean: CCTE's Neural Acute Assay for Mean Number of Electrodes in a Network Burst, Shafer Lab (AID 2284021).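 Further: curves fitted for decreases only so hits reduce electrodes per burst.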 Summed up:
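Rat primary cortical neurons on 16-electrode MEA wells were recorded 40 min at baseline on DIV 13 or 15, then 40 min after compound (0.03-40 uM), at 37 C. Value is percent change per well, fitted in loss direction versus DMSO.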

Test [7] is described as follows: CCTE_Shafer_MEA_acute_cross_correlation_area: CCTE's Neural Acute Assay for Area of Cross Correlation, Shafer Lab (AID 2284024).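 Further: area under pooled inter-electrode spike cross-correlation near zero lag as percent change from own baseline; curves fitted for loss of cross-correlation area so actives lower synchrony.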 Summed up:
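Primary rat cortical neurons on 48-well MEA plates (16 electrodes/well) were recorded 40 min at baseline on DIV 13 or 15, then 40 min with compound (0.03-40 uM) at 37 C; cross-correlation area expressed as percent change from baseline.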

Test [8] can be described thus: CCTE_Shafer_MEA_acute_synchrony_index: CCTE's Neural Acute Assay for Synchrony, Shafer Lab (AID 2284027).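 Further: network synchrony index of spontaneous spiking in primary rat cortical neurons on MEAs; fitted for loss of signal so actives lower synchrony relative to DMSO.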 Summed up:
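Primary rat cortical neurons on 48-well MEAs, dosed at 0.03–40 uM on DIV 13 or 15. Spikes are recorded for 40 min at 37C before and after exposure, and synchrony index (0–1) is expressed as percent change from baseline per well.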

Test [9] can be described thus: CCTE_Shafer_MEA_dev_firing_rate_mean: CCTE's Neural Network Formation Assay for Mean Firing Rate, Shafer Lab (AID 2284031). Summed up: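 Primary rat cortical neurons on 48-well MEA plates, exposed from plating day 0 with dosing renewed on DIV 5 and 9. Mean well firing rate over active electrodes, recorded days 5, 7, 9, 12, summarised as trapezoidal AUC.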
The nature of test [10]: CCTE_Shafer_MEA_dev_per_burst_spike_percent: CCTE's Neural Network Formation Assay for Percent of Spikes in a Burst, Shafer Lab (AID 2284032).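 On AC50: fitted as a decrease in burst spike percentage below DMSO baseline.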 Summed up:
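Rat primary cortical neurons on 16-electrode MEA wells, dosed from plating day 0 for 12 days with renewal on DIV 5 and 9; spikes-in-bursts percentage averaged over bursting electrodes, collapsed as AUC across days 5, 7, 9, 12; loss direction versus DMSO.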

The nature of test [11]: CCTE_Shafer_MEA_dev_burst_rate: CCTE's Neural Network Formation Assay for Burst Rate, Shafer Lab (AID 2284042).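 On AC50: potency for loss of burst rate below DMSO control.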 Summed up: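 Exposure ran continuously over 12 days of network development in rat cortical cultures, with compound refreshed during full media changes on DIV 5 and 9. Single-electrode bursts per recording time, well-mean over active electrodes, trapezoidal AUC across days 5–12, fitted downward relative to DMSO.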

Test [12] in a line: CCTE_Shafer_MEA_dev_per_burst_interspike_interval: CCTE's Neural Network Formation Assay for Burst Interspike Interval, Shafer Lab (AID 2284044).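 Further: mean spike spacing inside bursts as AUC over recordings on days 5 7 9 12.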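 On AC50: potency for a decrease of within-burst interspike interval below DMSO level.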 Summed up:
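Rat cortical primary cultures, 16 electrodes/well; compound from plating, renewed with full media change DIV 5 and 9. Spikes via adaptive detector; per-burst ISI well-mean over active bursting electrodes; AUC of DIV 5/7/9/12 recordings; loss-direction fit vs DMSO.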

Test [13] can be described thus: CCTE_Shafer_MEA_dev_burst_duration_mean: CCTE's Neural Network Formation Assay for Mean Burst Duration, Shafer Lab (AID 2284045). Summed up:
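Primary rat cortical neurons on PEI-coated 16-electrode MEA wells, exposed from plating through day 12 with compound renewed at DIV 5 and 9; spontaneous activity recorded days 5, 7, 9, 12. Well-mean burst duration collapsed as trapezoidal AUC, fitted for loss versus DMSO.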

Test [14] in a line: CCTE_Shafer_MEA_dev_interburst_interval_mean: CCTE's Neural Network Formation Assay for Mean Interburst Interval, Shafer Lab (AID 2284046).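 Further: well-mean interburst interval of bursting electrodes as AUC over four recording days; curve fitted for decrease in interburst interval relative to DMSO.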 An outline of the steps:
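Primary rat cortical neurons on PEI-coated 48-well MEA plates (laminin added with cells at plating) (16 electrodes/well), exposed from plating day 0 with renewal at DIV 5 and 9. Mean inter-burst interval averaged over bursting electrodes, AUC across days 5, 7, 9, 12; DMSO baseline.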

Test [15] is described as follows: CCTE_Shafer_MEA_dev_inter_network_spike_interval_mean: CCTE's Neural Network Formation Assay for Mean Inter-network Spike Interval, Shafer Lab (AID 2284047). Summed up:
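Mean time between consecutive network-spike peaks, recorded extracellularly (adaptive spike detection) on DIV 5, 7, 9 and 12, summarized as trapezoidal AUC. Rat cortical cultures on MEAs dosed continuously days 0–12, re-dosed at feeds; loss-of-signal fit relative to DMSO.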

Test [16] in a line: CCTE_Shafer_MEA_dev_network_spike_number: CCTE's Neural Network Formation Assay for Number of Network Spikes, Shafer Lab (AID 2284048).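 Further: synchronized bursts across electrodes counted on days 5 7 9 12 and integrated as AUC.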 Summed up: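 Primary rat cortical neurons were seeded at 1.5 x 10^5 cells/well on PEI-coated 16-electrode MEA wells with laminin, exposed from plating day 0, compound renewed at DIV 5 and 9. Network spikes were recorded on days 5, 7, 9, 12 and summarized as trapezoidal AUC versus DMSO.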

The target of test [17] is Estrogen receptor (Homo sapiens) (UniProt P03372). Description: CCTE_Deisenroth_AIME_96WELL_LUC_Active: CCTE's 96-well Estrogen Receptor Transactivation Assay with AIME metabolic competence (ERTA luciferase; metabolism positive), Deisenroth Lab (AID 2284023; active means hit-call score of the fitted dose curve at least 0.9, where 1 is the maximum). Summed up: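 Chemicals pre-incubated 2 h with alginate-immobilized phenobarbital/beta-naphthoflavone-induced male Sprague Dawley rat liver S9, then medium transferred to VM7Luc4E2 cells for 24 h luciferase read-out. 10-point series 0.002 - 200 uM; fitted relative to 17beta-estradiol.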

Test [18] has the same target. Nature of the test: CCTE_Deisenroth_AIME_96WELL_LUC_Inactive: CCTE's 96-well Estrogen Receptor Transactivation Assay without AIME metabolic competence (ERTA luciferase; metabolism negative), Deisenroth Lab (AID 2284025; active means hit-call score of the fitted dose curve at least 0.9, where 1 is the maximum). Summed up:
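VM7Luc4E2 breast cells, luciferase read 24 h after dosing with medium pre-incubated 2 h on alginate-water lids (metabolism negative). 10-point series 0.002–200 uM, single technical replicate, n≥4; fit relative to 17beta-estradiol.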

Test [19] in a line: CCTE_Deisenroth_AIME_96WELL_CTox_Active: Cytotoxicity Assessment (CTOX) in CCTE's 96-well Estrogen Receptor Transactivation Assay with AIME metabolic competence (metabolism positive), Deisenroth Lab (AID 2284028; active means hit-call score of the fitted dose curve at least 0.9, where 1 is the maximum). Summed up:
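Chemicals (0.002–200 uM) were first incubated 2 h with alginate-immobilized phenobarbital/beta-naphthoflavone-induced male rat liver S9; conditioned medium then went onto VM7Luc4E2 cells for 24 h, with viability read by protease-substrate fluorescence, fitted bidirectionally.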

A short description of test [20]: CCTE_Deisenroth_AIME_96WELL_CTox_Inactive: Cytotoxicity Assessment (CTOX) in CCTE's 96-well Estrogen Receptor Transactivation Assay without AIME metabolic competence (metabolism negative), Deisenroth Lab (AID 2284029; active means hit-call score of the fitted dose curve at least 0.9, where 1 is the maximum). An outline of the steps: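 Chemicals (0.002 - 200 uM, 10 points) incubated 2 h with alginate-water microspheres (no S9), then medium moved onto VM7Luc4E2 cells for 24 h. Viability by protease-substrate cleavage to fluorescent probe; bidirectional fitting.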

SMILES strings stand for the structures. Several values for one entry are separate records, joined by “and”; a condition that tells them apart may be missing. Equal values may be shown once. Records with an inconclusive call do not appear. A structure can be active in one record and inactive in another. Activity calls are given as the source filed them. How the source made its calls, unless noted: active means hit-call score of the fitted dose curve at least 0.9, where 1 is the maximum; inactive means score below 0.9.

Chain of Estrogen receptor (Homo sapiens) (P03372 whole entry, looked up): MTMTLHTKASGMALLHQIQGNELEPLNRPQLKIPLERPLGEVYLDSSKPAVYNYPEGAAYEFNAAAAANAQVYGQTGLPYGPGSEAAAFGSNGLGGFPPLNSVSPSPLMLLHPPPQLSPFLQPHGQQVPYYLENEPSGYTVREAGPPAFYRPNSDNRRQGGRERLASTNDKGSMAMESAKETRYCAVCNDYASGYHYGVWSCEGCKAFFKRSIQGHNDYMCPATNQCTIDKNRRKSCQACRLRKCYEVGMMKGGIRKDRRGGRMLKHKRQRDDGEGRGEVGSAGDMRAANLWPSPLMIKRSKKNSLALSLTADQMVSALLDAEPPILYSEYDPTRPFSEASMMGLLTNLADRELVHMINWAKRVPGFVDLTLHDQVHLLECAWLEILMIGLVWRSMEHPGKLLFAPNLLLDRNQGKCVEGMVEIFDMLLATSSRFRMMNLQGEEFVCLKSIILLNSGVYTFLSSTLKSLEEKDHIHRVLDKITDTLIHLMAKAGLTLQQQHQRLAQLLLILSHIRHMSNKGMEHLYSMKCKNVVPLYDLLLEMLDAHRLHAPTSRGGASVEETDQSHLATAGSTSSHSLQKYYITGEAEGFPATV

With `CCOC(=O)COc1cc(-n2ncc(C(F)(F)F)c(C)c2=O)c(F)cc1Cl`, the result in test [1], in [2], in [3], in test [4] and in [5] was inactive.

With `OB(O)O`, the compound was called inactive in test [6], in test [7], in [8], in [9], in test [10] and in test [11]. Further, the compound was classed as inactive in test [12], in [13], in [14], in test [15] and in test [16].

What is called AC50 is the concentration giving half of the maximal activity seen. Turning to `CCCCOCCOCCOCc1cc2c(cc1CCC)OCO2`, the compound was classed as inactive in test [9], in [11], in test [12], in test [13], in test [14] and in [15]. Besides, in test [16], the call was inactive. Moreover, the AC50 in test [10] was 10 µM (active).

As for `c1ccc(Nc2ccccc2)cc1`, the result in [4] was inactive.

Regarding `CC(=O)S[C@@H]1CC2=CC(=O)CC[C@]2(C)[C@H]2CC[C@@]3(C)[C@@H](CC[C@@]34CCC(=O)O4)[C@H]12`, the call in test [17], in test [18] and in test [19] was inactive. Besides, the AC50 in [20] was 127 µM (active).

Take `O=C(Nc1ccc([N+](=O)[O-])cc1Cl)c1cc(Cl)ccc1O`: the AC50 in test [6] was 0.301 µM (active); in test [7], 0.0774 µM (active); in test [8], 0.277 µM (active). The compound was classed as inactive in test [1], in [2] and in [5].

On to `COc1c(Cl)ccc(Cl)c1C(=O)O`, for which the compound was classed as inactive in test [1], in [3] and in [5].

With `CCCOC(=O)NCCCN(C)C`, the result in [2] and in test [4] was inactive.

`O=C(c1ccc(O)cc1O)c1ccc(O)cc1O`: the compound was called inactive in test [6], in test [7], in [8], in [2], in test [4] and in test [5]. For the same compound, the AC50 was 6.67 µM (active) in test [1] and 6.69 µM (active) in test [3].

Take `CC1(C)C(C=C(Cl)Cl)C1C(=O)OCc1cccc(Oc2ccccc2)c1` (stereo not drawn): the AC50 in [6] is 6 µM (active); in [17], 65.9 µM (active); in [18], 75.6 µM (active); in test [8], 34.7 µM (active); in test [10], 21.4 µM (active) and 7.56 µM (active); in [11] it was 27.7 µM (active). Also, the AC50 in test [12] was 25.5 µM (active); in test [14], 25.4 µM (active) and 10.1 µM (active). Further, the outcome in [7], in test [9], in [11], in test [12], in [13] and in [15] was inactive. The result in test [16] was inactive.

Take `c1ccc2[nH]c(-c3cscn3)nc2c1`: the AC50 in test [1] is 30.5 µM (active); in [3] it was 2.7 µM (active); in test [5], 0.482 µM (active). Moreover, the result in test [2] and in test [4] was inactive.

These data come from PubChem BioAssay (EPA / NIEHS).
